Activity calls are given as the source filed them. The calls were made as follows: active = hit-call score of the fitted dose curve at least 0.9, where 1 is the maximum; inactive = score below 0.9.
Legend:
Settings in all cases: mRNA level, 48 h; actives raise or lower the signal
[1] = read-out: Pro-epidermal growth factor (Homo sapiens) (UniProt P01133); test: LTEA_HepaRG_EGF: Life Technologies and Expression Analysis (LTEA) Assay for Epidermal growth factor (EGF) using HepaRG (AID 2283489)
In short: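 EGF expression changes in human HepaRG cells are scored by bidirectional fitting relative to 0.5% DMSO controls. Chemicals are tested at eight half-log concentrations up to 100 uM for 48 h in serum-free induction medium.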

[2] = read-out: Early growth response protein 1 (EGR1) transcription factor, EGR1 (gene 1958); test: LTEA_HepaRG_EGR1: Life Technologies and Expression Analysis (LTEA) Assay for Early growth response protein 1 (EGR1) transcription factor using HepaRG (AID 2283490)
In short: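 EGR1 transcript levels quantified by qRT-PCR (Fluidigm arrays) against three housekeeping genes after 48 h chemical exposure of HepaRG cells. Eight-point half-log series topping at 100 uM, 0.5% DMSO vehicle, analyzed for gain or loss.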

[3] = read-out: Ezrin (EZR), EZR (gene 7430); test: LTEA_HepaRG_EZR: Life Technologies and Expression Analysis (LTEA) Assay for Ezrin (EZR) using HepaRG (AID 2283491)
In short: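 Differentiated human HepaRG cells, 48 h after plating, were exposed in serum-free induction medium for 48 hours to eight half-log concentrations up to 100 uM in 0.5% DMSO. EZR mRNA was measured by TaqMan qRT-PCR, normalized to ACTB, GAPDH and POLR2A, and fitted bidirectionally against DMSO.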

[4] = read-out: Cytochrome P450 3A7 (Homo sapiens) (UniProt P24462); test: LTEA_HepaRG_CYP3A7: Life Technologies and Expression Analysis (LTEA) Assay for CYP3A7 using HepaRG (AID 2283492)
In short: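 Cells were thawed, plated, cultured 48 h, then treated for a further 48 h with chemicals (eight-point half-log series from 100 uM, 0.5% DMSO). RNA was isolated and CYP3A7 expression quantified by qRT-PCR normalised to ACTB, GAPDH and POLR2A.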

CYP3A5 (gene 1577) = test: LTEA_HepaRG_CYP3A5: Life Technologies and Expression Analysis (LTEA) Assay for CYP3A5 using HepaRG (AID 2283493)
In short: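 Human HepaRG hepatic cells receive 48 h chemical treatment at eight concentrations (half-log steps from 100 uM) in 0.5% DMSO. Expression of CYP3A5 is quantified by Fluidigm qRT-PCR and normalized to three reference genes.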

[5] = read-out: Fatty Acid-Binding Protein 1 (FABP1), FABP1 (gene 2168); test: LTEA_HepaRG_FABP1: Life Technologies and Expression Analysis (LTEA) Assay for Fatty Acid-Binding Protein 1 (FABP1) using HepaRG (AID 2283494)
In short: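 FABP1 expression by TaqMan qRT-PCR, normalised to three housekeeping genes, in HepaRG cells after 48 h chemical treatment. Eight-point half-log series topping at 100 uM in 0.5% DMSO, duplicates; gain or loss fitted relative to vehicle.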

[6] = read-out: Cytochrome P450 4A22 (Homo sapiens) (UniProt Q5TCH4); test: LTEA_HepaRG_CYP4A22: Life Technologies and Expression Analysis (LTEA) Assay for Cytochrome P450 4A22 (CYP4A22) using HepaRG (AID 2283495)
In short: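 Cryopreserved HepaRG cells, plated and cultured 48 h, then switched to serum-free induction medium and treated 48 h (duplicates, up to 100 uM, half-log steps, 0.5% DMSO). Expression change of CYP4A22 was fitted bidirectionally against vehicle.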

[7] = read-out: Cytochrome P450 7A1 (Homo sapiens) (UniProt P22680); test: LTEA_HepaRG_CYP7A1: Life Technologies and Expression Analysis (LTEA) Assay for Cytochrome P450 7A1 (CYP7A1) using HepaRG (AID 2283496)
In short: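 HepaRG, 48 h exposure, 8-pt half-log series from 100 uM, 0.5% DMSO vehicle, duplicates. Readout: TaqMan qRT-PCR mRNA vs three housekeeping genes; bidirectional curve fit against DMSO baseline.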

[8] = read-out: Glutathione S-Transferase (GSTA2), GSTA2 (gene 2939); test: LTEA_HepaRG_GSTA2: Life Technologies and Expression Analysis (LTEA) Assay for Glutathione S-Transferase (GSTA2) using HepaRG (AID 2283497)
In short: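 GSTA2 transcript levels came from Fluidigm TaqMan qRT-PCR normalized to three housekeeping genes, fitted in both directions against DMSO. HepaRG cultures received chemicals for 48 h in serum-free induction medium (0.5% DMSO), 8 half-log concentrations up to 100 uM, duplicate.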

[9] = read-out: Glutamate-cysteine ligase catalytic (GCLC), GCLC (gene 2729); test: LTEA_HepaRG_GCLC: Life Technologies and Expression Analysis (LTEA) Assay for Glutamate-cysteine ligase catalytic (GCLC) using HepaRG (AID 2283498)
In short: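 Expression by TaqMan qRT-PCR, normalized to three housekeeping genes (ACTB, GAPDH, POLR2A), with up- or down-regulation fitted against DMSO. HepaRG cells dosed in duplicate for 48 h with 8 half-log concentrations up to 100 uM, vehicle 0.5% DMSO.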

[10] = read-out: growth arrest and DNA damage 45 (GADD45G), GADD45G (gene 10912); test: LTEA_HepaRG_GADD45G: Life Technologies and Expression Analysis (LTEA) Assay for growth arrest and DNA damage 45 (GADD45G) using HepaRG (AID 2283499)
In short: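 Human hepatic HepaRG line treated 48 h with chemicals (eight concentrations, half-log steps from 100 uM); transcript induction or repression of GADD45G scored by qRT-PCR versus DMSO vehicle.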

[11] = read-out: Heat shock 70 kDa protein 1 (HSPA1A), gene 3303; test: LTEA_HepaRG_HSPA1A: Life Technologies and Expression Analysis (LTEA) Assay for Heat shock 70 kDa protein 1 (HSPA1A) using HepaRG (AID 2283502)
In short: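 Cells were plated and cultured for 48 h, then switched to serum-free induction medium. Chemicals were added at eight half-log concentrations up to 100 uM for 48 h. RNA was then isolated and HSPA1A measured by qRT-PCR with bidirectional curve fitting against DMSO.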

[12] = read-out: Hypoxia-inducible factor 1-alpha (Homo sapiens) (UniProt Q16665); test: LTEA_HepaRG_HIF1A: Life Technologies and Expression Analysis (LTEA) Assay for Hypoxia-inducible factor 1 (HIF1A) Trancription factor using HepaRG (AID 2283503)
In short: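 HIF1A transcript level read by qRT-PCR (ACTB, GAPDH, POLR2A normalization) after 48 h chemical exposure of HepaRG cultures. Eight half-log concentrations, top 100 uM, 0.5% DMSO vehicle, duplicates; bidirectional curve fit against DMSO baseline.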

[13] = read-out: 3-Hydroxy-3-Methylglutaryl-CoA Synthase 2 (HMGCS2), HMGCS2 (gene 3158); test: LTEA_HepaRG_HMGCS2: Life Technologies and Expression Analysis (LTEA) Assay for 3-Hydroxy-3-Methylglutaryl-CoA Synthase 2 (HMGCS2) using HepaRG (AID 2283504)
In short: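 Expression of HMGCS2 in human HepaRG liver cells is measured by qRT-PCR 48 h after dosing (highest 100 uM, half-log series, 0.5% DMSO). Values come from bidirectional concentration-response fitting with DMSO as baseline.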

HGF (gene 3082) = test: LTEA_HepaRG_HGF: Life Technologies and Expression Analysis (LTEA) Assay for Hepatocyte Growth Facto (HGF) using HepaRG (AID 2283505)
In short: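 Gain or loss of HGF mRNA in human HepaRG liver cells after 48 h chemical exposure; eight concentrations up to 100 uM with 0.5% DMSO vehicle, quantified by TaqMan qRT-PCR.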

[14] = read-out: Insulin Like Growth Factor 1 (IGF1), IGF1 (gene 3479); test: LTEA_HepaRG_IGF1: Life Technologies and Expression Analysis (LTEA) Assay for Insulin Like Growth Factor 1 (IGF1) using HepaRG (AID 2283506)
In short: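 Cells are thawed, plated and cultured 48 h, then exposed in duplicate to chemical (highest 100 uM, half-log steps, 0.5% DMSO) for another 48 h. Total RNA is analysed by Fluidigm qRT-PCR for IGF1 expression relative to vehicle.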

[15] = read-out: Intercellular Adhesion Molecule 1 (ICAM1), ICAM1 (gene 3383); test: LTEA_HepaRG_ICAM1: Life Technologies and Expression Analysis (LTEA) Assay for Intercellular Adhesion Molecule 1 (ICAM1) using HepaRG (AID 2283507)
In short: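 Gain or loss of transcript in HepaRG hepatic cells is quantified by qRT-PCR after 48 h chemical exposure (up to 100 uM, half-log steps), with DMSO as baseline.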

[16] = read-out: Insulin-like growth factor-binding protein 1 (IGFBP1), IGFBP1 (gene 3484); test: LTEA_HepaRG_IGFBP1: Life Technologies and Expression Analysis (LTEA) Assay for Insulin-like growth factor-binding protein 1 (IGFBP1) using HepaRG (AID 2283508)
In short: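 mRNA induction or loss was quantified by qRT-PCR after 48 h chemical exposure of human HepaRG cells, with 0.5% DMSO as vehicle and baseline. Concentration-response over eight points up to 100 uM.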

[17] = read-out: Glutamate-cysteine ligase regulatory (GCLM), GCLM (gene 2730); test: LTEA_HepaRG_GCLM: Life Technologies and Expression Analysis (LTEA) Assay for Glutamate-cysteine ligase regulatory (GCLM) using HepaRG (AID 2283500)
In short: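 Endpoint is GCLM transcript level by qRT-PCR, normalized to three housekeeping genes, after 48 h chemical exposure of human HepaRG cells (0.5% DMSO vehicle, top 100 uM, half-log dilutions). Fitting was bidirectional relative to DMSO.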

[18] = read-out: Glutathione S-transferase M3 (GSTM3), GSTM3 (gene 2947); test: LTEA_HepaRG_GSTM3: Life Technologies and Expression Analysis (LTEA) Assay for Glutathione S-transferase M3 (GSTM3) using HepaRG (AID 2283501)
In short: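 Changes in GSTM3 expression, an oxidative-stress marker, were scored by bidirectional curve fitting against 0.5% DMSO vehicle. Human HepaRG cultures received chemicals for 48 h in duplicate, highest concentration 100 uM with half-log dilutions.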

Sequence of Cytochrome P450 3A7 (Homo sapiens) (P24462 whole entry, looked up): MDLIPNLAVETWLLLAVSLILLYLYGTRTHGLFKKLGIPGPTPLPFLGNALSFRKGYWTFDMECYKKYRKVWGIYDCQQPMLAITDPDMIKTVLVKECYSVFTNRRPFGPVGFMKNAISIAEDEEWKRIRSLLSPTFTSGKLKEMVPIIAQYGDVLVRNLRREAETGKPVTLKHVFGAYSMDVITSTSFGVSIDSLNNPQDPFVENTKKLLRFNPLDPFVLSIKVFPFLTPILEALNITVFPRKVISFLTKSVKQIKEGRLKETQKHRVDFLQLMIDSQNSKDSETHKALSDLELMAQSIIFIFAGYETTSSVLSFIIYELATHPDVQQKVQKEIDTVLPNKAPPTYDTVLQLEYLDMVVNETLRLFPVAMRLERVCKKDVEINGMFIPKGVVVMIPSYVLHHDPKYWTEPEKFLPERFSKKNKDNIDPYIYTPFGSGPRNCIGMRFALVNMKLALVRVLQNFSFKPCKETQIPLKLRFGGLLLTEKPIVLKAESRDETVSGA
Sequence of Hypoxia-inducible factor 1-alpha (Homo sapiens) (Q16665 whole entry, looked up): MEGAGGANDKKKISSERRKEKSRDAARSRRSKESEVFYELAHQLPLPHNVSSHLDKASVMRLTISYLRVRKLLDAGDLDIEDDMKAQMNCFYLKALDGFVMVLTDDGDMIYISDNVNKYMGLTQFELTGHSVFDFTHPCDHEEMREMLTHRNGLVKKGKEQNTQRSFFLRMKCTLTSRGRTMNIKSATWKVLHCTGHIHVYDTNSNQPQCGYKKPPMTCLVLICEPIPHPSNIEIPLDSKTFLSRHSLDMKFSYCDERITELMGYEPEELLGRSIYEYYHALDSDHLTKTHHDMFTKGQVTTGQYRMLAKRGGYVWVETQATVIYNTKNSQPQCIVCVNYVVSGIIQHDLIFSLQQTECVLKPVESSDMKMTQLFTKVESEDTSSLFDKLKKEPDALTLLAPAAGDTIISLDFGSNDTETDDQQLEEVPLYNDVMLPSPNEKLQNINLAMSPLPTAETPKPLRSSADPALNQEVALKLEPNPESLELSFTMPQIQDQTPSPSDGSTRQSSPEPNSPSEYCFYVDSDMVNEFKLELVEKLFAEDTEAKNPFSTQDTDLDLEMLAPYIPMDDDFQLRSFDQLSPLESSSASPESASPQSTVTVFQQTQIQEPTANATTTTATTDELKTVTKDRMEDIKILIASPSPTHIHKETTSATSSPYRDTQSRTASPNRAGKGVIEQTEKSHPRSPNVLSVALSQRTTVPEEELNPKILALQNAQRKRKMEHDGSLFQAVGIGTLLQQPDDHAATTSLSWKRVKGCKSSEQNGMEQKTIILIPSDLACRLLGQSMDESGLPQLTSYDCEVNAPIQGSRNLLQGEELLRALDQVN

COC(=O)c1c(C(F)F)nc(C(F)(F)F)c(C2=NCCS2)c1CC(C)C
outcome [1]: inactive | outcome [2]: inactive | outcome [3]: inactive | AC50 [4]: 50 µM (active) | outcome (CYP3A5 (gene 1577)): inactive | outcome [5]: inactive | outcome [6]: inactive | outcome [7]: inactive | outcome [8]: inactive | outcome [9]: inactive | outcome [10]: inactive | outcome [11]: inactive | outcome [12]: inactive | outcome [13]: inactive | outcome (HGF (gene 3082)): inactive | outcome [14]: inactive | outcome [15]: inactive | outcome [16]: inactive

O=C1C2CC=CCC2C(=O)N1SC(Cl)(Cl)Cl (configuration not stated)
outcome [1]: inactive | outcome [2]: inactive | outcome [3]: inactive | outcome [4]: inactive | outcome (CYP3A5 (gene 1577)): inactive | outcome [5]: inactive | outcome [7]: inactive | outcome [8]: inactive | outcome [9]: inactive | outcome [10]: inactive | outcome [17]: inactive | outcome [18]: inactive | outcome [11]: inactive | outcome [12]: inactive | outcome [13]: inactive | outcome (HGF (gene 3082)): inactive | outcome [14]: inactive | outcome [15]: inactive | AC50 [16]: 20.2 µM (active)

CCCCC(O)(Cn1cncn1)c1ccc(Cl)cc1Cl (configuration not stated)
outcome [1]: inactive | AC50 [2]: 69.2 µM (active) | outcome [3]: inactive | AC50 [4]: 89.4 µM (active) | outcome (CYP3A5 (gene 1577)): inactive | AC50 [5]: 79.6 µM (active) | AC50 [6]: 67.8 µM (active) | AC50 [7]: 89 µM (active) | AC50 [8]: 73.2 µM (active) | outcome [9]: inactive | AC50 [10]: 15.8 µM (active) | outcome [17]: inactive | AC50 [18]: 82.6 µM (active) | AC50 [11]: 18.8 µM (active) | AC50 [12]: 80.6 µM (active) | AC50 [13]: 77.9 µM (active) | AC50 (HGF (gene 3082)): 75.3 µM (active) | AC50 [14]: 75.1 µM (active) | AC50 [15]: 83.9 µM (active) | AC50 [16]: 79.3 µM (active)

From PubChem BioAssay (EPA / NIEHS)
